KAT2A inh – qHTS Assay for Inhibitors of GCN5L2. AID 504327, 2011. Histone acetyltransferase KAT2A (Homo sapiens), Q92830. 390,000 tested, 0.21% active. GCN5L2 HAT assay, ThioGlo1 CoA-SH fluorescence. Potency, µM (titrated, usually from 58.9 µM), inactives show at the highest dose activity change, negative = inhibition, usual class: inhibitors; note: potency is the fitted concentration of half-maximal effect
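Free CoA generated was detected with ThioGlo1 (50uM) fluorescence at Ex340nm/Em540nm, read immediately and after 20 min at room temperature. Enzyme, 20 nM in HEPES pH 7.5 buffer, saw compounds 15 min before adding 75uM H3(1-25) peptide and 70uM acetyl-CoA.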
TrxR1 substrate – qHTS Assay for Substrates of Mammalian Selenoprotein Thioredoxin Reductase 1 (TrxR1): qHTS; Thioredoxin reductase 1, cytoplasmic (Rattus norvegicus), O89049; purified TrxR1 substrate turnover, NADPH consumption readout; Potency, µM (series often up to 114 µM), inactives show at the highest dose activity change, negative = substrate turnover; 390,000 tested, 0.01% active; AID 588456, 2011; note: potency is the fitted concentration of half-maximal effect; nearly all actives have a fitted effect of over 50% in size
Target sequence (O89049 whole entry, looked up): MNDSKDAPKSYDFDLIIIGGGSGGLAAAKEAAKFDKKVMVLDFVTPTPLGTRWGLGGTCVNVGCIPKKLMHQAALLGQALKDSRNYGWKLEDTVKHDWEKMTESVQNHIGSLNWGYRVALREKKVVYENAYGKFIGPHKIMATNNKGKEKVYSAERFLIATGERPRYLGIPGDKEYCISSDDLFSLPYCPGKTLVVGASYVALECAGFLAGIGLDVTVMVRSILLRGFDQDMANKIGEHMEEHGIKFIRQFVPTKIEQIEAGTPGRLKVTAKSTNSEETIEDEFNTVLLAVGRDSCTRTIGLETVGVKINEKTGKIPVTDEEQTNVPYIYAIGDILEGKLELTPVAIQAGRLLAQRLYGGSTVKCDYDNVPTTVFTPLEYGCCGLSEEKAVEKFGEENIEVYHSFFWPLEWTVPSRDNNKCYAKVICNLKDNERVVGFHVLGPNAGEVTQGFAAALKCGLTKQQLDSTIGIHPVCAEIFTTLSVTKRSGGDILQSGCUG
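Rat TrxR1, dispensed at 90 nM, was prereduced with 400 uM NADPH (final) for 5 min at ~22 deg C, then incubated with compound 15 min before 400 uM selenite. A first-read NADPH fluorescence drop versus no-compound background flagged substrates.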
Pin1 inh – qHTS Assay to Find Inhibitors of Pin1; Pin1 FP peptide displacement, HiFluor488, 10 min; Peptidyl-prolyl cis-trans isomerase NIMA-interacting 1 (Homo sapiens), Q13526; 390,000 tested, 0.009% active; AID 504891, 2011; Potency, µM (highest dose often 115 µM), for the others: at the top dose activity, negative = inhibition, most hits filed as inhibitors; active = well fitted inhibition curve with a large enough effect in the polarisation, with a control signal flat, not every such curve was filed as active; inconclusive = small, poorly fitted or top-dose-only effect, or effect the other way, or a change in a side signal; inactive = no such curve, though single readings can be large or run the other way; the % refers to the polarisation; note: potency is the fitted concentration of half-maximal effect
Target sequence (Q13526 whole entry, looked up): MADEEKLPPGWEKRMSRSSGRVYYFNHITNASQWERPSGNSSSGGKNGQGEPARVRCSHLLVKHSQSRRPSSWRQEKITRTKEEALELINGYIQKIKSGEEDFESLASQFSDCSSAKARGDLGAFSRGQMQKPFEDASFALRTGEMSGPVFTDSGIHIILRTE
GALK inh – qHTS Assay for Inhibitors of Human Galactokinase (GALK); P51570; Potency, µM (titrated, usually from 57.5 µM), for the others: top-dose activity change, negative = inhibition, hits mostly inhibitors; AID 1868, 2009; 270,000 tested, 0.007% active; Purified GALK, Kinase-Glo residual ATP luminescence; note: potency is the fitted concentration of half-maximal effect
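Galactose (100 uM) and ATP (35 uM) were turned over by 5 nM GALK for 1 h at RT. Kinase-Glo Plus then converted the remaining ATP into a luminescent signal.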
rTrxR1 inhibitor – qHTS Assay for Inhibitors of Mammalian Selenoprotein Thioredoxin Reductase 1 (TrxR1): qHTS | Thioredoxin reductase 1, cytoplasmic (Rattus norvegicus), O89049 | recombinant rTrxR1, NADPH fluorescence consumption, selenite substrate | Potency, µM (series often up to 114 µM), inactives show at the top dose activity change, negative = inhibition, most hits filed as inhibitors | 390,000 tested, 1% active | AID 588453, 2011; note: potency is the fitted concentration of half-maximal effect; nearly all actives have a fitted effect of over 65% in size
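Rat TrxR1 (90 nM in the dispensed reagent) was pre-reduced with 400 uM NADPH for 5 min at room temperature, then incubated with compound for 15 min. After 400 uM selenite was added, NADPH fluorescence (Ex 340/Em 450 nm) was followed for 8 min.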
Giardia kill – Small Molecules that selectively kill Giardia lamblia: qHTS. Giardia lamblia trophozoite viability. activity change, % at 7.66 µM, hits read low. 340,000 tested, 0.15% active. AID 540267, 2011; in the data active = activity change below about -80%; inconclusive = between about -30% and that limit;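 note: parasites exposed to compound for two days anaerobically before the ATP read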
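Luminescent ATP signal served as the viability read-out, measured 15-30 min after adding ATP detection reagent to trophozoites that had been incubated with compounds for 48 hrs at 37 deg C anaerobically at 100 cells/well.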
Numbers without * were called inactive; ? = inconclusive; . = no result given; [ ] = dose if it differs, or a comment. In the library only some 1.3% were active in any assay of this set; here they are far more common. Unless noted, calls come from the whole dose curve; as a rule, active = well fitted curve in the direction sought with a large enough effect; inconclusive = small, poorly fitted or top-dose-only effect, or another doubt; inactive = no such curve, though single readings can be large; an effect the other way counts as inactive or inconclusive. % is set by controls: 0 for no effect and ±100 for the full control effect.

SMILES | KAT2A inh | TrxR1 substrate | Pin1 inh | GALK inh | rTrxR1 inhibitor | Giardia kill
O=C1C=CC(=O)N1CCCCCCN1C(=O)C=CC1=O | 0.0% | 5.8% | -0.9% | 0.4% | 0.708µM* | -18.1
CC(C)N1C(=O)S/C(=C/c2ccc3c(c2)n(C)c(=O)n3C)C1=O | -13.0% | 4.5% | 0.9% | -3.3% | -13.9% | -8.7
O=c1[nH]c2ccc(S(=O)(=O)N3CCN(S(=O)(=O)c4ccc5c(c4)OCCO5)CC3)cc2[nH]c1=O | . | . | 1.1% | . | . | .
O=S(=O)(NCC(c1cccs1)S(=O)(=O)c1ccccc1)c1ccc(F)cc1 (stereo not given) | -5.1% | -14.6%[57.1 µM] | -0.9% | . | 12.6µM* | .
Cc1ccc(-c2ccc(CCC(=O)O)o2)cc1 | -23.6% | 11.3% | 1.2% | 3.3% | 22.4µM* | 8.8
COc1ccc(C)c2sc(NC(=O)CCS(=O)(=O)c3ccccc3)nc12 | 3.8% | 1.6% | 41.0% | -9.9% | 39.8µM* | -11.9
CCCN(CCC)c1ccc(/C=C/c2sc3ccccc3[n+]2CCCCI)cc1 | . | -5.7%[0.0914 µM] | . | . | ? | .
Cc1ccc(NS(=O)(=O)c2ccc3c(c2)CCO3)cc1C | . | . | -0.5% | . | . | .
COCCCNC(=O)/C=C/c1ccc(Cl)cc1Cl | -2.4% | 9.6%[57.1 µM] | 0.0% | 2.4% | 16.4%[57.1 µM] | 1.1
COc1ccc(C2CC(=O)N3CN(C4CCCCC4)CSC3=C2C#N)cc1 (stereo not given) | 25.1µM* | -18.3% | -20.6% | . | ? | .
CC(OC(=O)c1ccc2ccccc2c1)C(=O)N(C)Cc1ccccc1 (stereo not given) | -3.0% | -14.0% | ? | . | -13.5% | -16.0
CCN(CC)c1ccc2cc(-c3nc4sc5c(c4c(=O)[nH]3)CCC(C(C)(C)C)C5)c(=O)oc2c1 (stereo not given) | 1.0% | 9.4%[11.4 µM] | ? | . | 41.1%[11.4 µM] | .
O=C1c2oc3ccccc3c(=O)c2C(c2cccc(O)c2)N1CCCN1CCOCC1 (stereo not given) | 1.4% | 4.2% | 5.7% | 2.5% | 44.7µM* | 1.6
Cc1ccc(CNc2ncnc3ccc(-c4c(C)noc4C)cc23)o1 | . | . | -19.3% | . | . | .
CCCCn1nnc(NC(=S)NC(=O)c2ccc(OCC)c([N+](=O)[O-])c2)n1 | -4.3% | 3.6% | -9.1% | -4.2% | 79.4µM* | 24.0
CN1CCOc2cc(S(=O)(=O)N3CCN(c4nc(-c5cccs5)nc5ccccc45)CC3)ccc21 | . | 4.6% | -3.6% | . | 9.4% | 0.9
Cc1cc(C)cc(N=c2c([N+](=O)[O-])nn(-c3ccc(Cl)cc3)n2O)c1 | -5.6% | -6.3% | -1.1% | -1.3% | -5.7% | ?
Cc1ccc(NS(=O)(=O)c2ccc3c(c2)CCC(=O)N3)cc1Cl | . | . | -1.6% | . | . | .
COc1cc(CN2CCN(C(=O)CC(C)C)CC2)cc(OC)c1O | -9.0% | 4.6% | -12.3% | 0.6% | 7.94µM* | 0.3
CSc1ccccc1NC(=O)COc1ccc(Cl)cc1Cl | -9.9% | -1.2% | -2.8% | 1.0% | 7.5% | 29.9
Cc1ccccc1NC(=O)CSc1nnc(-c2ccco2)n1N | -3.8% | 3.8%[57.1 µM] | -7.7% | . | 5.6%[57.1 µM] | -28.3
COC(=O)CSc1[nH]c2ccc(F)cc2c1[N+](=O)[O-] | 27.5% | -1.8% | -2.0% | -0.3% | 35.5µM* | -5.6
Cc1ccc(-n2c(CCC(=O)O)ccc2-c2cccs2)cc1C | -4.2% | 14.6% | 12.5% | 0.7% | 44.7µM* | 41.3
COc1ccc(N2CSC3=C(C#N)C(c4cccs4)CC(=O)N3C2)cc1 (stereo not given) | 12.6µM* | -1.0% | -15.0% | 4.8% | 9.6% | 11.8
CC(=O)N1N=C(c2ccco2)CC1c1ccco1 (stereo not given) | -3.6% | 3.7%[57.1 µM] | -1.2% | -0.1% | -4.9%[57.1 µM] | 8.7
SMILES | KAT2A inh | TrxR1 substrate | Pin1 inh | GALK inh | rTrxR1 inhibitor | Giardia kill
O=C(C[n+]1ccccc1)c1cccc([N+](=O)[O-])c1 | . | 1.4% | . | . | -15.7% | .
CCn1cnc2c([N+](=O)[O-])c(NS(=O)(=O)c3ccc(C)cc3)ccc21 | -2.4% | 5.5%[57.1 µM] | 3.7% | . | 5.8%[57.1 µM] | -88.3*
COc1ccc2cc(-c3cc(C(=O)OCC(=O)Nc4c(C)n(C)n(-c5ccccc5)c4=O)c4ccccc4n3)ccc2c1 | -0.9% | -7.6% | 9.9% | 1.7% | -18.8% | -93.7*
CC(C)(C)OC(=O)Cc1nnc(C(C(=O)OCc2ccccc2)c2ccccc2)s1 (stereo not given) | . | . | -2.1% | . | . | .
CC(C)(C)n1ncc2c(=O)n(Cc3ccccc3C#N)cnc21 | . | 4.3% | . | . | 16.9%[57.1 µM] | .
COc1cc(C(=O)CCN2CCC(c3ccccc3)C2)cc(OC)c1OC (stereo not given) | -4.6% | -7.4% | -1.0% | -1.3% | 0.501µM* | 0.5
Cc1[nH]n(-c2ncc(-c3ccc(Cl)cc3)s2)c(=O)c1C(c1ccc(Cl)cc1)C(C#N)C#N (stereo not given) | 31.1% | -7.7% | . | -4.3% | 11.2µM* | -6.3
CCOc1ccc(CN(C)C(=O)CCl)cc1 | -3.8% | 12.9%[57.1 µM] | -4.0% | 0.2% | 17.8µM* | -7.0
COc1ccc(NC(=O)c2noc3c2CSc2ccccc2-3)cc1Cl | -1.9% | 3.3% | -0.6% | . | 5.9% | .
CCOc1cccc2cc(-c3nnc(NCc4ccco4)s3)c(=O)oc12 | -2.2% | 11.9%[57.1 µM] | ? | -1.2% | 7.94µM* | -8.1
COCCN(CCOC)c1ncnc2c1c(-c1ccccc1)cn2-c1ccc(C)c(Cl)c1 | -25.7% | -4.5%[57.1 µM] | ? | . | -0.4%[57.1 µM] | .
O=C(NCC1CCCO1)c1nn2c(C(F)(F)F)cc(-c3ccc(Br)o3)nc2c1Br (stereo not given) | 1.4% | 5.9% | 26.1% | -1.5% | 14.1µM* | 2.5
C/C=C\C=C/C(=O)Nc1cccc(C2=NOC3(C2)C[C@@H](C(N)=O)N(C(=O)CCCCC)C3)c1 (stereo not given in full) | -12.6% | 4.2% | 2.1% | 3.8% | 14.1µM* | -20.3
NC(=O)CN1C(=O)/C(=c2\sc3nc(=O)c(Cc4ccccc4)nn3c2=O)c2ccccc21 | -15.4% | 3.0% | -14.9% | -2.0% | 17.8µM* | 6.1
O=S(=O)(O)c1ccc(N=Nc2ccccc2)cc1 | -9.8% | -15.7% | 1.0% | 3.4% | 2.8% | -8.1
O=C(CCCc1ccccc1)c1ccc2c(c1)OCCO2 | -3.9% | -8.5% | 1.6% | -2.1% | 9.6% | ?

From PubChem BioAssay
